Assay results taken from ChEMBL document CHEMBL2218924, “A broad activity screen in support of a chemogenomic map for kinase signalling research and drug discovery” (Biochem J, 2013).

Key:
[1] = biological target: Homeodomain-interacting protein kinase 3 (Homo sapiens) (UniProt Q9H422); conditions: at 10 µM
[2] = biological target: T1, Serine/threonine-protein kinase haspin (Homo sapiens) (UniProt Q8TF76); conditions: at 1 µM
T1 sequence (whole entry): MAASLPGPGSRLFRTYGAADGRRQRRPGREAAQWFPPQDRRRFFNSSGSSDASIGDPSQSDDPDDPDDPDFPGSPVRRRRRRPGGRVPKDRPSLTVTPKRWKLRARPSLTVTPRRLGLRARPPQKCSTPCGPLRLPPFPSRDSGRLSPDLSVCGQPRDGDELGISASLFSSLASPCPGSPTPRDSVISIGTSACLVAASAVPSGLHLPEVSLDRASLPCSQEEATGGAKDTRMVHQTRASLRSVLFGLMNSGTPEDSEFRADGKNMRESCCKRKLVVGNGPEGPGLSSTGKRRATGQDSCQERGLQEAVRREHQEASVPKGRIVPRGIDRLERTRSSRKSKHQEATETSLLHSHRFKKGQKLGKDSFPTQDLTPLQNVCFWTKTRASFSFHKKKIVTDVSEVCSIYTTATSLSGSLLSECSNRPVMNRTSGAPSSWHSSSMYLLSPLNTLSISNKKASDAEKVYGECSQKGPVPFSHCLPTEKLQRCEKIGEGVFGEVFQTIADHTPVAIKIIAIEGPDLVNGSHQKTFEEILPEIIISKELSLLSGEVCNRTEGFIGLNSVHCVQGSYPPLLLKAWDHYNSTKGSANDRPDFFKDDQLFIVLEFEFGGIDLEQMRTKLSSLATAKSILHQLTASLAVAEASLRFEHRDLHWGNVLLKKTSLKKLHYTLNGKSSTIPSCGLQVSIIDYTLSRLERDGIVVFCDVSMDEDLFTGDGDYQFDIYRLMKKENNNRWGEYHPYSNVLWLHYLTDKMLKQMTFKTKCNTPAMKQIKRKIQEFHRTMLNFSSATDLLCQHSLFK

[3] = biological target: T1, Serine/threonine-protein kinase haspin (Homo sapiens); conditions: at 10 µM
[4] = biological target: Tyrosine-protein kinase HCK (Homo sapiens) (UniProt P08631); conditions: at 1 µM
[5] = biological target: Tyrosine-protein kinase HCK (Homo sapiens) (UniProt P08631); conditions: at 10 µM
[6] = biological target: Tyrosine-protein kinase HCK (Homo sapiens) (UniProt P08631); conditions: at 1 µM; remark: listed apart in the source
[7] = biological target: Tyrosine-protein kinase HCK (Homo sapiens) (UniProt P08631); conditions: at 10 µM; remark: listed apart in the source
[8] = biological target: Insulin-like growth factor 1 receptor (Homo sapiens) (UniProt P08069); conditions: at 1 µM
[9] = biological target: Insulin-like growth factor 1 receptor (Homo sapiens) (UniProt P08069); conditions: at 10 µM
[10] = biological target: Protein kinase C eta type (Homo sapiens) (UniProt P24723); conditions: at 1 µM
[11] = biological target: Protein kinase C eta type (Homo sapiens) (UniProt P24723); conditions: at 10 µM
[12] = biological target: Protein kinase C theta type (Homo sapiens) (UniProt Q04759); conditions: at 1 µM
[13] = biological target: Protein kinase C theta type (Homo sapiens) (UniProt Q04759); conditions: at 10 µM
[14] = biological target: T2, Protein kinase C iota type (Homo sapiens) (UniProt P41743); conditions: at 1 µM
T2 sequence (whole entry): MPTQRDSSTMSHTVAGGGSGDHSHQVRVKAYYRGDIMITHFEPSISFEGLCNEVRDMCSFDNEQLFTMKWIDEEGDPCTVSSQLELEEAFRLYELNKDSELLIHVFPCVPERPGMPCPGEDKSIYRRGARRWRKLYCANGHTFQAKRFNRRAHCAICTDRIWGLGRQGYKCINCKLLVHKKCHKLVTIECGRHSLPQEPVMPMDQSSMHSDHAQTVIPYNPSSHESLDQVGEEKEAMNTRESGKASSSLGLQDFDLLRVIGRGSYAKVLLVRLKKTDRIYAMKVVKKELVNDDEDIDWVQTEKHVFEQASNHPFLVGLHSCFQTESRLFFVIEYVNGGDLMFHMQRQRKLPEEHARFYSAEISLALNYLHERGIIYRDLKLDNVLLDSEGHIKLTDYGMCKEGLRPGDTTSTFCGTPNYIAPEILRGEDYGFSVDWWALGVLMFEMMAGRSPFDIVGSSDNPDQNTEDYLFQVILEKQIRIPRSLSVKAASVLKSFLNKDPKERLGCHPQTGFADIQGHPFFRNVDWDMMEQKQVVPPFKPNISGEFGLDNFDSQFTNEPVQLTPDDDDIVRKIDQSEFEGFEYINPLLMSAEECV

[15] = biological target: T2, Protein kinase C iota type (Homo sapiens); conditions: at 10 µM
[16] = biological target: T3, Serine/threonine-protein kinase D1 (Homo sapiens) (UniProt Q15139); conditions: at 1 µM
T3 sequence (whole entry): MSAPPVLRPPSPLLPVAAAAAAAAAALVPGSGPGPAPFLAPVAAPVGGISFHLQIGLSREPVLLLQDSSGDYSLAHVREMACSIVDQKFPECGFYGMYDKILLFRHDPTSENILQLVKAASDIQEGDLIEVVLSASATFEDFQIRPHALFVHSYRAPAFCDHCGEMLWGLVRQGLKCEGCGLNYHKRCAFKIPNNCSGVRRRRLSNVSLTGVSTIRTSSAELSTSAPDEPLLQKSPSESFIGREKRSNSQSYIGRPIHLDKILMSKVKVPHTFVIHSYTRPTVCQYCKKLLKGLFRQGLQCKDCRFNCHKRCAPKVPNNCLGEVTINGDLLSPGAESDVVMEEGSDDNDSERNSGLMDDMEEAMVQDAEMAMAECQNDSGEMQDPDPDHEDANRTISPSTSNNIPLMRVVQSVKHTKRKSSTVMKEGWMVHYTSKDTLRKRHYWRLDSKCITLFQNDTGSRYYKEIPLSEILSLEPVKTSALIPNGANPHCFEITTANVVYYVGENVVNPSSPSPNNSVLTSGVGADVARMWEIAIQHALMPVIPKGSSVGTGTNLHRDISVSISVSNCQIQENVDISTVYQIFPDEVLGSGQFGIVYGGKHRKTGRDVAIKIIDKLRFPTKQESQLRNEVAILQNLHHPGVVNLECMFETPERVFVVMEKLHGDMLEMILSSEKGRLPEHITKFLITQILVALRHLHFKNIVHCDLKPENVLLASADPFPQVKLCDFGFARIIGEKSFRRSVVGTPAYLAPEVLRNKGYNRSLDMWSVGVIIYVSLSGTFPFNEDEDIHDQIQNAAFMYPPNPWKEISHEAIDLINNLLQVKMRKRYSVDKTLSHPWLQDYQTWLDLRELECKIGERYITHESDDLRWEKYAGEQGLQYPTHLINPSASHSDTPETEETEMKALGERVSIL

[17] = biological target: T3, Serine/threonine-protein kinase D1 (Homo sapiens); conditions: at 10 µM
[18] = biological target: T4, Protein kinase C zeta type (Homo sapiens) (UniProt Q05513); conditions: at 10 µM
T4 sequence (whole entry): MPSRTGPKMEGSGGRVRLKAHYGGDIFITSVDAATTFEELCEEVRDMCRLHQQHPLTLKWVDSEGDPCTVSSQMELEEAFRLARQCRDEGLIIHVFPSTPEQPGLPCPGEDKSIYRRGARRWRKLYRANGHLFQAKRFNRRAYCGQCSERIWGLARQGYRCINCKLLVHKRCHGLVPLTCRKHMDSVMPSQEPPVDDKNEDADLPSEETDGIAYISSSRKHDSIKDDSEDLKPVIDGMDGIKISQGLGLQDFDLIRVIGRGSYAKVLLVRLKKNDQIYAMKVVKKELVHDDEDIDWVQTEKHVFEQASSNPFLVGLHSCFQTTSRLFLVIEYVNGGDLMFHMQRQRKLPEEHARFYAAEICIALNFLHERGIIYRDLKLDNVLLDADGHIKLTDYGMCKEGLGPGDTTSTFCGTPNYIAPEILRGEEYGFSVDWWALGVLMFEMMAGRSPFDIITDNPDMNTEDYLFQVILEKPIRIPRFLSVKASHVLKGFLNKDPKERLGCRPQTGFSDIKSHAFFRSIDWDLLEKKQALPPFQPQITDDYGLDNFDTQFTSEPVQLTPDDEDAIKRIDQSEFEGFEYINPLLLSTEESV

[19] = biological target: T5, Serine/threonine-protein kinase D2 (Homo sapiens) (UniProt Q9BZL6); conditions: at 1 µM
T5 sequence (whole entry): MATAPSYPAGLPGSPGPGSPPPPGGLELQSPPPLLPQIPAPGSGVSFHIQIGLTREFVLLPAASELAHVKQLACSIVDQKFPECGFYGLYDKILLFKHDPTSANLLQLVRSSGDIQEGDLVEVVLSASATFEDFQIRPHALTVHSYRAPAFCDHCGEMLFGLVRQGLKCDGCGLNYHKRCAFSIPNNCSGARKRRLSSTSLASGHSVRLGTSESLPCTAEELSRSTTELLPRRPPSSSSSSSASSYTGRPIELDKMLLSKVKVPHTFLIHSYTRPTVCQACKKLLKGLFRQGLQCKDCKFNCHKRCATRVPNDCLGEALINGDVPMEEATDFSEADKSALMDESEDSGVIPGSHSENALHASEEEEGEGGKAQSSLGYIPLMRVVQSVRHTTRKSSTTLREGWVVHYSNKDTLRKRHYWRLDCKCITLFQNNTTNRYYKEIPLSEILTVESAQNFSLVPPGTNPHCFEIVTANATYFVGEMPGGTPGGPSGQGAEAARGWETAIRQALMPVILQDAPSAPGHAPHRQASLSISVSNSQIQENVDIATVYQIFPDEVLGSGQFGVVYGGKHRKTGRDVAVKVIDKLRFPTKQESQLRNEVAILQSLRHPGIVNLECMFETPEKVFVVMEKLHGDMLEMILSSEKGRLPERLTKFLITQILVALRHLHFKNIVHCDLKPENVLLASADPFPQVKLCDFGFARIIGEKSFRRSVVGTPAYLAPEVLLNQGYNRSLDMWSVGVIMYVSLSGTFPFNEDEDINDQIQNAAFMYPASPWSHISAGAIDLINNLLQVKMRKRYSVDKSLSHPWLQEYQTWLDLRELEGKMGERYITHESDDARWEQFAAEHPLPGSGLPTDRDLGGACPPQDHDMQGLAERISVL

[20] = biological target: T5, Serine/threonine-protein kinase D2 (Homo sapiens); conditions: at 10 µM

Chain of Protein kinase C theta type (Homo sapiens) (Q04759 whole entry, looked up): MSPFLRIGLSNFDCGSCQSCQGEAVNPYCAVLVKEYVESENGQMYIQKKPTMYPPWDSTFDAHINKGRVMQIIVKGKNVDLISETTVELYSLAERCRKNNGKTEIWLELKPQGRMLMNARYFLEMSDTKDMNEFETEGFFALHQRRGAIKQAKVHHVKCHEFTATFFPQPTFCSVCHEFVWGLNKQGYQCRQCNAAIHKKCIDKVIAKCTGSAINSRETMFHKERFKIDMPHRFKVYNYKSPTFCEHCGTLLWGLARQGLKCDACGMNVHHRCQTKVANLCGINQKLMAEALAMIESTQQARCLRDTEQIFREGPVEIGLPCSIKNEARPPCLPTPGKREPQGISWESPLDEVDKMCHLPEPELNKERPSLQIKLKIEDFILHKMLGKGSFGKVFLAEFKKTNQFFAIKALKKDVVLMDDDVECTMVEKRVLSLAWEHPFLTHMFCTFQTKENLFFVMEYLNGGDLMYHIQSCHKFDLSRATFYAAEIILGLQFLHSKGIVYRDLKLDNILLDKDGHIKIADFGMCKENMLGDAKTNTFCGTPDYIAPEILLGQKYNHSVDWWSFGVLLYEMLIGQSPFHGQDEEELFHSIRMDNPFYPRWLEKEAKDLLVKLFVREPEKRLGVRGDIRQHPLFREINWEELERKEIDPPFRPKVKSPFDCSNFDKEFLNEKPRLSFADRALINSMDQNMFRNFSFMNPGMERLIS
Chain of Protein kinase C eta type (Homo sapiens) (P24723 whole entry): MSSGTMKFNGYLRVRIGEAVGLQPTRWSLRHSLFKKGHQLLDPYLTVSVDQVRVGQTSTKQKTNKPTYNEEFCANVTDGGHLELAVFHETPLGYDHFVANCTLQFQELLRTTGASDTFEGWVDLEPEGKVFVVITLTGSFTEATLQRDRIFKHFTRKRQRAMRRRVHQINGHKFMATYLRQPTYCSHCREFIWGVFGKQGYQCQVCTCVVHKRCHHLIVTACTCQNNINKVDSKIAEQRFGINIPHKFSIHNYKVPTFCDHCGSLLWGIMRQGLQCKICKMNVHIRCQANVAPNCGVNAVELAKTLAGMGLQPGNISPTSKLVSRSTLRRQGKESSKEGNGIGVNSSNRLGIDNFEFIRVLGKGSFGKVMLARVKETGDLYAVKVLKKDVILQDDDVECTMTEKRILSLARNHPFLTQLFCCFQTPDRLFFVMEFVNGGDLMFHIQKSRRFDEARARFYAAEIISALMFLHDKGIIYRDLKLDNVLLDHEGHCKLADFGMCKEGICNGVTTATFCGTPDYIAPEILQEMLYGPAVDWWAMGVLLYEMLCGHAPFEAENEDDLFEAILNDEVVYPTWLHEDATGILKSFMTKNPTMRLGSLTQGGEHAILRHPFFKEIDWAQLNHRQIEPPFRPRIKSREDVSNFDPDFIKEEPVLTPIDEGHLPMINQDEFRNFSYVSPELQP
Chain of Homeodomain-interacting protein kinase 3 (Homo sapiens) (Q9H422 whole entry, looked up): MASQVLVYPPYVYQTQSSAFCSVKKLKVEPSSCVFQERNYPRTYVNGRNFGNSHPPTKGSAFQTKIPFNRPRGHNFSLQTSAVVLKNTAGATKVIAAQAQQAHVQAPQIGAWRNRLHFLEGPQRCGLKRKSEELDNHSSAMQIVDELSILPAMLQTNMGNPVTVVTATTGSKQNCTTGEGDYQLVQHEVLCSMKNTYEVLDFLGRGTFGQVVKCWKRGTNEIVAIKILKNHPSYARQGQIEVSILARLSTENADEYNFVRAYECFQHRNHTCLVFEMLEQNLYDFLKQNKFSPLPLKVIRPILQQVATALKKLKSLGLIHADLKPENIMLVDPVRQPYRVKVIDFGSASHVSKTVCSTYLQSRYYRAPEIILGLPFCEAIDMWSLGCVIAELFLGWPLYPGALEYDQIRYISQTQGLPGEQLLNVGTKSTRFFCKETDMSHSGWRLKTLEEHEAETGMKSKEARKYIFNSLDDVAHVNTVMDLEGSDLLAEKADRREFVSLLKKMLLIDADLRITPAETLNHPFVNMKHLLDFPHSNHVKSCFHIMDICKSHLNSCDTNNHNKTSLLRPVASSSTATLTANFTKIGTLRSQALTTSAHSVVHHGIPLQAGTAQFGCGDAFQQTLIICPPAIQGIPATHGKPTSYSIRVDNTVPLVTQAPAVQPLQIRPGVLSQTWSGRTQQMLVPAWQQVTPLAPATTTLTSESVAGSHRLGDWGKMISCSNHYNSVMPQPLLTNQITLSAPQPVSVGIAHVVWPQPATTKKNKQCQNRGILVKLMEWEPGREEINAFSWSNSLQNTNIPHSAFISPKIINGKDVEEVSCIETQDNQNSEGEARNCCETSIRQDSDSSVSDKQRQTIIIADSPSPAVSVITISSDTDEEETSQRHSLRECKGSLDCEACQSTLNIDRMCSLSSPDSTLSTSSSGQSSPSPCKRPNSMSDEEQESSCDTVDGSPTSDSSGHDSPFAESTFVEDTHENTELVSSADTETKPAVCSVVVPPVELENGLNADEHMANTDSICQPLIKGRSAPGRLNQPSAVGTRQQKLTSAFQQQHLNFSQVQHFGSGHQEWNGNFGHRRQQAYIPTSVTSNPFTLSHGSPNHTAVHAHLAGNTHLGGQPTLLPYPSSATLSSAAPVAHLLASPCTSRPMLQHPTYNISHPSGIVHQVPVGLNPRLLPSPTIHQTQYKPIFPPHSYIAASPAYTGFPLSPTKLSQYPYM
Chain of Tyrosine-protein kinase HCK (Homo sapiens) (P08631 2-526 limits assumed): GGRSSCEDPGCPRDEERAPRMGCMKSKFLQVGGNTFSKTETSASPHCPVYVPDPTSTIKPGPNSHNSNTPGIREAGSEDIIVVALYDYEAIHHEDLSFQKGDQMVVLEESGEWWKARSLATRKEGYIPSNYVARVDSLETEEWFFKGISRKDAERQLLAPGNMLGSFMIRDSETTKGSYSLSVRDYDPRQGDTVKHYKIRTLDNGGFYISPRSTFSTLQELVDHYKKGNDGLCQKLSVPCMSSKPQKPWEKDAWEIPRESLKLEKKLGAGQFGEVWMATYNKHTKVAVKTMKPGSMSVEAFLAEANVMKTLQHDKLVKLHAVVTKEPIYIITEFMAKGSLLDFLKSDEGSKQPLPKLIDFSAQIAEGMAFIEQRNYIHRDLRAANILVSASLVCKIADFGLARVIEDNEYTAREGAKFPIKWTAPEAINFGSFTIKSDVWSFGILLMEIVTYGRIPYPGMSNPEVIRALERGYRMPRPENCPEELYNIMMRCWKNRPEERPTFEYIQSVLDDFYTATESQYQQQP
Chain of Insulin-like growth factor 1 receptor (Homo sapiens) (P08069 31-736 limits assumed): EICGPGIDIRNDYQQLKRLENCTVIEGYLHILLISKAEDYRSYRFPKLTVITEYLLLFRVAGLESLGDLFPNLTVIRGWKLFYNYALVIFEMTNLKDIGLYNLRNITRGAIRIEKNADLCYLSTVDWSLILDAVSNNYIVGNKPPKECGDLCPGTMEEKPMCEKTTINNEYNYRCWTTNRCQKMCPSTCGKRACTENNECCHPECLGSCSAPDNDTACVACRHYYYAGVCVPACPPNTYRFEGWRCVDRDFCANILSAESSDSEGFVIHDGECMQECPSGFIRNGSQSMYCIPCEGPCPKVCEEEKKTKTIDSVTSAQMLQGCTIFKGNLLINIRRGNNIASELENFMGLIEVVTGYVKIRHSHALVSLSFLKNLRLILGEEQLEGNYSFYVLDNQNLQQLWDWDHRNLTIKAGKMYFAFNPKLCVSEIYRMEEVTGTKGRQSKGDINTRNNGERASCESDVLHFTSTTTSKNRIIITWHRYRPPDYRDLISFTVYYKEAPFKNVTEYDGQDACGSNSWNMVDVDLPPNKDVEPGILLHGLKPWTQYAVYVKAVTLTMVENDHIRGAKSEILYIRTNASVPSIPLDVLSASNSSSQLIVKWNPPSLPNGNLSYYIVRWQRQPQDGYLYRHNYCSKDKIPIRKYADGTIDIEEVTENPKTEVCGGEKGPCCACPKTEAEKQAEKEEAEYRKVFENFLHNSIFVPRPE
Chain of Insulin-like growth factor 1 receptor (Homo sapiens) (P08069 741-1367 limits assumed): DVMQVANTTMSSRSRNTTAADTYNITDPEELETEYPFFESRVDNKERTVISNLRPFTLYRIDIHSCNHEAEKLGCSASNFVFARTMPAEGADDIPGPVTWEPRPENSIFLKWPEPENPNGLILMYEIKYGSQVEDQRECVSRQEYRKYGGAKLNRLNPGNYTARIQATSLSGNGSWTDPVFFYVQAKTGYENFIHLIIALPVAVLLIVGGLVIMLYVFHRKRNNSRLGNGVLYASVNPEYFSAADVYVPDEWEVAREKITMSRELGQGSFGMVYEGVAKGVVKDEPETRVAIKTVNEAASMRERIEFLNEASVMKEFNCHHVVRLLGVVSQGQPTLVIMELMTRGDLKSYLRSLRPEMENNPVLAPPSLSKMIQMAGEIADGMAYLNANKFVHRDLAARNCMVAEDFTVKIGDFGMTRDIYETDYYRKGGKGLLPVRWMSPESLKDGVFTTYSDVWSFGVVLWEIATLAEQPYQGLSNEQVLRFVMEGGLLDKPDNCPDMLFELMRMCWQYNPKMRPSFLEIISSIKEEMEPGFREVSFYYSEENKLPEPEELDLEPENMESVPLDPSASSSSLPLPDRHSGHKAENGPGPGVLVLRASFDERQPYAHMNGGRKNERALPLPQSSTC

SMILES | residual activity [1] [%] | residual activity [2] [%] | residual activity [3] [%] | residual activity [4] [%] | residual activity [5] [%] | residual activity [6] [%] | residual activity [7] [%] | residual activity [8] [%] | residual activity [9] [%] | residual activity [10] [%] | residual activity [11] [%] | residual activity [12] [%] | residual activity [13] [%] | residual activity [14] | residual activity [15] [%] | residual activity [16] [%] | residual activity [17] [%] | residual activity [18] [%] | residual activity [19] [%] | residual activity [20] [%]
COc1cc2nccc(Oc3ccc(NC(=S)NC(=O)c4ccccc4C)cc3)c2cc1OC | 101 | 80 | 35 | 7 | 1 | 11 | 3 | 120 | 148 | 98 | 71 | 89 | 97 | 88% (inactive) | 82 | 87 | 89 |  |  | 
CC(C)(C)n1nc(Cc2cccc3ccccc23)c2c(N)ncnc21 | 97 | 79 | 16 | 32 | 3 | 43 |  | 142 | 96 | 77 | 86 | 98 | 92 | 115% (inactive) | 82 | 22 |  | 116 | 80 | 24
O=C(NC(NC(=S)Nc1ccc(F)c([N+](=O)[O-])c1)C(Cl)(Cl)Cl)C(c1ccccc1)c1ccccc1 (configuration not stated) | 103 | 83 | 47 | 80 | 38 |  |  | 76 | 42 |  | 90 | 97 | 104 |  |  |  | 88 | 94 | 100 | 100
N#C/C(=C1/Nc2ccccc2S1)c1ccnc(NCCc2cccnc2)n1 | 21 | 36 | -2 | 60 | 26 | 88 | 68 | 143 | 72 |  |  | 95 | 72 |  |  | 73 | 36 |  |  | 
